According to the supplement of paper PMC7156485:
± gives the standard deviation of the averaged measurements.

Key:
Settings in all cases: concentration: 10 µM; 24 h
HCC1569 [1] = assay: cell number relative to DMSO (% of DMSO); higher = more cells (less growth inhibition / toxicity)
Outline: (§1)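 Cells were seeded at 800 per well in 384-well plates with RPMI containing 10% FBS; both HCC1569 and TDF lines were used. Compounds were added at 10 µM for 24 h at 37 °C, in triplicate, before fixation in 3.7% formaldehyde and staining with a rabbit anti-H1.0 antibody, an AlexaFluor 647 secondary and DAPI. H1.0 nuclear intensity or cell number is reported as percent of the plate control using the median of replicates, and HCC1569 values were smoothed for positional effects.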

TDF [2] = assay: as above
Outline: as §1

TDF [3] = assay: H1.0 immunofluorescence intensity relative to DMSO (% of DMSO); higher = stronger H1.0 induction, active = 120 or more
Outline: as §1

HCC1569 [4] = assay: H1.0 immunofluorescence intensity relative to DMSO (% of DMSO); higher = stronger H1.0 induction, active = 140 or more
Outline: as §1
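For H1.0 immunofluorescence intensity relative to DMSO in this document: TDF is a line of transformed human dermal fibroblasts of mesenchymal origin.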
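For cell number relative to DMSO in this document: TDF denotes transformed human dermal fibroblasts of mesenchymal origin.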

Compound | cell number (HCC1569 [1]) | cell number (TDF [2]) | H1.0 immunofluorescence intensity (TDF [3]) | H1.0 immunofluorescence intensity (HCC1569 [4])
CCCn1c(C)c(C(=O)c2cccc3ccccc23)c2ccccc21 | 99.3 | 88.2 | 96.2 (inactive) | 100 (inactive)
Cc1sc2c(c1C)C(c1ccc(Cl)cc1)=N[C@@H](CC(N)=O)c1nnc(C)n1-2 | 79.2 | 67.9 | 141 (active) | 220 (active)
CC1(C(=O)O)C2CCC(O2)C1(C)C(=O)O (stereo unspecified) [Cantharidic Acid] | 19.6 | 13.6 | 239 (active) | 180 (active)
C#CCN(C)C(C)Cc1ccccc1.Cl [(R)-(-)-Deprenyl.HCl] | 104 | 103 | 97.8 (inactive) | 101 (inactive)
Cc1cccc(C)c1NC1=NCCCS1.Cl [Xylazine hydrochloride] | 100 | 118 | 99.9 (inactive) | 111 (inactive)
CCC1(c2ccc(N)cc2)CCC(=O)NC1=O (racemic) | 98.8 | 109 | 85.7 (inactive) | 89.1 (inactive)
COc1ccc2c(c1)[nH]c1c(C)nccc12 [Harmine] | 87.2 ± 2.5 | 94.9 ± 3.2 | 99.7 (inactive) | 106 (inactive)
CCCC(=O)OCC[N+](C)(C)C [Butyrylcholine] | 101 | 104 | 92.9 (inactive) | 111 (inactive)
CCCCCCC(=O)CCCCCCC=CCC(O)C(O)C(N)(CO)C(=O)O (stereo unspecified) [Myriocin] | 100 | 92.4 | 99.4 (inactive) | 87.9 (inactive)
COC1C=C2CCN(C)C2C2c3cc4c(cc3C(=O)OC12)OCO4.O=[N+]([O-])O (stereo unspecified) [Ungerine nitrate] | 100 | 107 | 96.5 (inactive) | 88.8 (inactive)
C[N+]1(C)C2CC(OC(=O)C(CO)c3ccccc3)CC1C1OC12.O=[N+]([O-])[O-] (single isomer, unassigned; (-)) [(-)-Scopolamine methyl nitrate] | 99.7 | 98.7 | 93.1 (inactive) | 106 (inactive)
CC1Cc2cc3c(cc2C(c2ccc(N)cc2)=NN1)OCO3 (stereo unspecified) | 98.9 | 112 | 103 (inactive) | 98.2 (inactive)
CC1=C(O)C(=O)C=C2C1=CC=C1C2(C)CCC2(C)C3CC(C)(C(=O)O)CCC3(C)CCC12C (stereo unspecified) [Celastrol] | 38 | 64 | 120 (inactive) | 114 (inactive)
COc1ccc(Cc2nccc3cc(OC)c(OC)cc23)cc1OC.Cl [Papaverine hydrochloride] | 87.1 ± 1.7 | 77.7 ± 7.8 | 102 (inactive) | 126 (inactive)
COC1=CC(=O)OC(CCc2ccc3c(c2)OCO3)C1 (stereo unspecified) [Dihydromethysticin] | 96.6 | 105 | 90.4 (inactive) | 83.9 (inactive)
CC1OC(OC2CC(O)C3(CO)C4C(O)CC5(C)C(C6=CC(=O)OC6)CCC5(O)C4CCC3(O)C2)C(O)C(O)C1O (stereo unspecified) [Ouabain] | 46.2 | 36.4 | 125 (active) | 126 (inactive)
Cc1ccc(S(=O)(=O)NC(CCCCN)C(=O)CCl)cc1.Cl [Na-p-Tosyl-L-lysine chloromethyl ketone hydrochloride] | 98.8 | 104 | 95.7 (inactive) | 101 (inactive)
NC(CP(=O)(O)O)C(=O)O (racemic) | 105 | 104 | 82.6 (inactive) | 91.4 (inactive)
COC1=CC2C3Cc4ccc(OC)c(O)c4C2(CCN3C)CC1=O (stereo unspecified) [Sinomenine] | 101 | 95.5 | 94.1 (inactive) | 83.8 (inactive)
CCC(C)C(=O)OC1C(O)C2C(CN3CC(C)CCC3C2(C)O)C2CC34OC5(O)C(OC(=O)C(C)(O)C(C)O)CCC3(C)C5C(OC(C)=O)C(OC(C)=O)C4C21O (stereo unspecified) [Protoveratrine B] | 104 | 97.9 | 106 (inactive) | 93.2 (inactive)
C=CCc1cc(OC)c2c(c1)OCO2 [Myristicin] | 104 | 103 | 104 (inactive) | 81.5 (inactive)
CC(C)(C)NCC(O)c1ccccc1Cl.Cl (stereo unspecified) [Tulobuterol hydrochloride] | 101 | 110 | 89.1 (inactive) | 96.4 (inactive)
Cc1nccc2c1[nH]c1ccccc12 [Harmane] | 100 ± 0.98 | 106 ± 11 | 97 (inactive) | 96.7 (inactive)
CN1CC[C@@]2(C)c3cc(OC(=O)Nc4ccccc4)ccc3N(C)[C@@H]12 | 103 | 90.6 | 106 (inactive) | 102 (inactive)
